Measured values published in the antibiotic and cytotoxicity screens of Wong et al. (2023).
The campaign covered roughly 39,000 compounds. About 1,500 (3.8%) were called active. For the sample, actives were picked, then their nearest neighbours and some compounds at random.

system: HSkMC (human skeletal muscle cells); test: cytotoxicity call (relative viability < 0.9); conditions: 10 µM

Q: Which cytotoxicity call does the source give for `Nc1c2c(nc3ccccc13)CCCC2` here?
A: inactive

Q: Which cytotoxicity call does the source give for `C[C@@H]1CN([C@H](C)CO)C(=O)c2cccc(NC(=O)c3ccncc3)c2O[C@H]1CN(C)S(=O)(=O)c1ccccc1` here?
A: inactive

Q: Which cytotoxicity call does the source give for `COc1ccc(C[C@H]2c3cc(OC)c(OC)cc3CC[N@+]2(C)CCC(=O)OCCCCCOC(=O)CC[N@+]2(C)CCc3cc(OC)c(OC)cc3[C@@H]2Cc2ccc(OC)c(OC)c2)cc1OC` here?
A: inactive

Q: Which cytotoxicity call does the source give for `C[C@@H]1CN([C@@H](C)CO)C(=O)c2c(c3ccccc3n2C)-c2ccccc2CO[C@H]1CN(C)C(=O)[C@H](C)c1ccccc1` here?
A: inactive

Q: `COc1cccc(S(=O)(=O)N2C[C@H](O)COC[C@@H]3O[C@H](CC(=O)N4CCOCC4)CC[C@H]32)c1` was tested. Which cytotoxicity call did it give?
A: inactive

Q: `COC(=O)[C@@H](N)c1cccc(OC)c1` was tested. Which cytotoxicity call did it give?
A: inactive

Q: For `CCCCCCCC/C=C\CCCCCCCC(N)=O`, which cytotoxicity call is on record?
A: inactive

Q: With `CC[C@@H](C)N[C@H]1CCS(=O)(=O)C1` as the compound, how does the cytotoxicity call read?
A: inactive

Q: How did the cytotoxicity call turn out when `C[C@@H]1CN([C@@H](C)CO)C(=O)Cc2cc(NS(=O)(=O)c3ccccc3)ccc2O[C@@H]1CN(C)Cc1ccc(-c2ccccc2)cc1` was run?
A: active

Q: `C[C@H]1CN([C@@H](C)CO)C(=O)c2cccc(NS(=O)(=O)c3ccc(Cl)cc3)c2O[C@H]1CN(C)C(=O)Nc1ccc(C(F)(F)F)cc1` was tested. Which cytotoxicity call did it give?
A: active

Q: For `C[C@H](O)C#Cc1ccc2c(c1)O[C@H](CN(C)C(=O)Nc1ccccc1)[C@@H](C)CN([C@H](C)CO)S2(=O)=O`, which cytotoxicity call is on record?
A: inactive

Q: With `C[C@@H]1CCCCO[C@@H](CN(C)C(=O)CCC(F)(F)F)[C@@H](C)CN([C@@H](C)CO)C(=O)c2cc(NC(=O)CCC(F)(F)F)ccc2O1` as the compound, how does the cytotoxicity call read?
A: inactive

Q: With `Cc1ccc(-c2ccc3c(c2)O[C@H](CN(C)C(=O)CN(C)C)[C@H](C)CN([C@@H](C)CO)S3(=O)=O)cc1` as the compound, how does the cytotoxicity call read?
A: inactive

Q: For `Oc1c(Cl)cc(Cl)c2cccnc12`, which cytotoxicity call is on record?
A: inactive

Q: With `C[C@@H]1CN([C@@H](C)CO)C(=O)c2cc(NC(=O)Nc3ccc4c(c3)OCO4)ccc2O[C@@H](C)CCCCO[C@H]1CN(C)Cc1ccc(Cl)c(Cl)c1` as the compound, how does the cytotoxicity call read?
A: inactive

Q: How did the cytotoxicity call turn out when `C[C@@H]1CN([C@H](C)CO)C(=O)c2cc(NC(=O)Cc3cn(C)c4ccccc34)ccc2O[C@H]1CN(C)Cc1ccc(Oc2ccccc2)cc1` was run?
A: inactive

Q: For `N=C(C[n+]1ccccc1)NO`, which cytotoxicity call is on record?
A: inactive

Q: For `COc1ccc([Si](C)(C)[C@@H]2[C@@H](CCO)O[C@]3(C(=O)N(Cc4ccccc4)c4ccc(N(C=O)c5ccccc5)cc43)[C@H]2C)cc1`, which cytotoxicity call is on record?
A: inactive

Q: `C=CC[C@H](CC(=O)NCCO)C(=O)N[C@@H](COC(=O)[C@@H](CC=C)CC(=O)OC(C)(C)C)Cc1c[nH]c2ccccc12` was tested. Which cytotoxicity call did it give?
A: inactive

Q: `O=C(C[C@H]1CC[C@H]2[C@@H](COC[C@@H](O)CN2S(=O)(=O)c2ccc(Oc3ccccc3)cc2)O1)NC1CCC1` was tested. Which cytotoxicity call did it give?
A: inactive

Q: How did the cytotoxicity call turn out when `C[C@@H]1CN([C@H](C)CO)C(=O)Cc2cc(NC(=O)Cc3cn(C)c4ccccc34)ccc2O[C@@H]1CN(C)Cc1ccc(C(=O)Nc2ccccc2N)cc1` was run?
A: inactive

Q: Which cytotoxicity call does the source give for `CCS(=O)(=O)N1C[C@]2(CN(C2)C(=O)Nc2ccc3c(c2)OCO3)c2c(n(c3cc(ccc23)OC)C)[C@H]1CO` here?
A: inactive

Q: With `Cc1n[nH]c(N/N=C/c2ccccn2)nc1=O` as the compound, how does the cytotoxicity call read?
A: active

Q: Which cytotoxicity call does the source give for `C[C@@H]1CCCCO[C@H](CN(C)Cc2ccc(C(F)(F)F)cc2)[C@H](C)CN([C@H](C)CO)C(=O)c2cc(NS(=O)(=O)c3ccc(Cl)cc3)ccc2O1` here?
A: inactive

Q: How did the cytotoxicity call turn out when `COc1ccc(S(=O)(=O)Nc2ccc3c(c2)C(=O)N([C@@H](C)CO)C[C@H](C)[C@@H](CN(C)Cc2ccc(C(F)(F)F)cc2)OCCCC[C@H](C)O3)cc1` was run?
A: inactive

Q: For `C[C@H]1CN([C@@H](C)CO)C(=O)c2cc(NS(=O)(=O)c3ccc(F)cc3)ccc2O[C@@H]1CN(C)Cc1ccc(Oc2ccccc2)cc1`, which cytotoxicity call is on record?
A: inactive

Q: `Cc1cc(O)n(C[C@H]2CCCO2)c(=O)c1C#N` was tested. Which cytotoxicity call did it give?
A: inactive

Q: `O=C(NCCN1CCCC1)[C@H]1[C@H](CO)[C@H]2Cn3c(cccc3=O)[C@H]2N1C(=O)c1ccccc1` was tested. Which cytotoxicity call did it give?
A: inactive

Q: For `COc1ccc(S(=O)(=O)N(C)C[C@@H]2Oc3ccc(NS(=O)(=O)c4ccc(F)cc4)cc3CC(=O)N([C@H](C)CO)C[C@H]2C)cc1`, which cytotoxicity call is on record?
A: inactive

Q: Which cytotoxicity call does the source give for `CNC(=O)C[C@@H]1CC[C@@H]2[C@H](COC[C@H](O)CN2C(=O)c2ccccn2)O1` here?
A: inactive

Q: With `C[C@@H]1CN([C@H](C)CO)C(=O)Cc2cc(NC(=O)C3CCCCC3)ccc2O[C@H]1CN(C)Cc1ccc(Oc2ccccc2)cc1` as the compound, how does the cytotoxicity call read?
A: inactive

Q: How did the cytotoxicity call turn out when `C[C@H]1CN([C@@H](C)CO)C(=O)c2cccc(NC(=O)Nc3ccccc3)c2O[C@H]1CN(C)S(C)(=O)=O` was run?
A: inactive

Q: Which cytotoxicity call does the source give for `C[C@H]1CN([C@@H](C)CO)C(=O)c2ccccc2-c2ccccc2CO[C@H]1CN(C)Cc1ccc(Cl)c(Cl)c1` here?
A: active

Q: How did the cytotoxicity call turn out when `C[C@H](CO)N1C[C@H](C)[C@H](CN(C)Cc2ccccc2)Oc2c(NC(=O)Nc3ccc(C(F)(F)F)cc3)cccc2C1=O` was run?
A: inactive

Q: `CC(C)(C)S(=O)N1Cc2cc(C(=O)N[C@@H]3CCN(Cc4ccccc4)C3)nc(-c3cccc(C#CCC4CCCC4)c3)c2[C@H]1CCO` (some centres not stated) was tested. Which cytotoxicity call did it give?
A: active

Q: `C[C@H](CO)N1C[C@H](C)[C@@H](CN(C)C(=O)NC2CCCCC2)Oc2c(NC(=O)Nc3cccc4ccccc34)cccc2C1=O` was tested. Which cytotoxicity call did it give?
A: active

Q: How did the cytotoxicity call turn out when `O=C(C[C@H]1C[C@H]2c3cc(NC(=O)Nc4ccccc4F)ccc3O[C@H]2[C@@H](CO)O1)NCc1ccc(Oc2ccccc2)cc1` was run?
A: active

Q: Which cytotoxicity call does the source give for `C[C@@H]1CN([C@H](C)CO)C(=O)c2cc(Br)cnc2O[C@H]1CN(C)S(=O)(=O)c1ccc(F)cc1` here?
A: inactive

Q: How did the cytotoxicity call turn out when `COCC(=O)N1C[C@@H](C)[C@@H](OC)CN(C)C(=O)c2ccc(NC(=O)Nc3cccc(F)c3)cc2OC[C@@H]1C` was run?
A: inactive

Q: How did the cytotoxicity call turn out when `C[C@@H]1CCCCO[C@H](CN(C)C(=O)Nc2ccc(C(F)(F)F)cc2)[C@@H](C)CN([C@@H](C)CO)C(=O)c2cc(NC(=O)Nc3ccc(C(F)(F)F)cc3)ccc2O1` was run?
A: inactive

Q: With `CC(C)NC(=O)N(C)C[C@H]1OCCCC[C@H](C)Oc2ccc(NS(C)(=O)=O)cc2C(=O)N([C@@H](C)CO)C[C@@H]1C` as the compound, how does the cytotoxicity call read?
A: inactive

Q: How did the cytotoxicity call turn out when `COc1ccc(S(=O)(=O)N(C)C[C@H]2OCCCC[C@@H](C)Oc3ccc(NC(=O)Nc4ccc(C(F)(F)F)cc4)cc3C(=O)N([C@@H](C)CO)C[C@@H]2C)cc1` was run?
A: active

Q: With `COc1ccc(S(=O)(=O)N(C)C[C@@H]2OCCCC[C@H](C)Oc3ccc(NS(=O)(=O)c4cn(C)cn4)cc3C(=O)N([C@H](C)CO)C[C@@H]2C)cc1` as the compound, how does the cytotoxicity call read?
A: inactive

Q: Which cytotoxicity call does the source give for `C[C@@H]1CCCCO[C@H](CN(C)C(=O)Cc2ccccc2)[C@@H](C)CN([C@H](C)CO)C(=O)c2cc(NC(=O)Nc3ccc(C(F)(F)F)cc3)ccc2O1` here?
A: inactive

Q: `C[C@H]1CN([C@@H](C)CO)C(=O)Cc2cc(NC(=O)Nc3ccc(C(F)(F)F)cc3)ccc2O[C@@H]1CN(C)Cc1ccc(C(=O)O)cc1` was tested. Which cytotoxicity call did it give?
A: inactive

Q: Which cytotoxicity call does the source give for `CC(=O)N(C)C[C@@H]1Oc2ncc(C#CC(C)(C)O)cc2C(=O)N([C@@H](C)CO)C[C@@H]1C` here?
A: active

Q: With `Cc1cc(C=Cc2ccc3cc(N(C)C)ccc3[n+]2C)c(C)n1-c1ccccc1.O=C([O-])c1cc2ccccc2c(Cc2c(O)c(C(=O)O)cc3ccccc23)c1O` as the compound, how does the cytotoxicity call read?
A: active

Q: With `C[C@H](CO)N1C[C@H](C)[C@H](CN(C)Cc2ccc(C(=O)Nc3ccccc3N)cc2)Oc2ccc(NC(=O)C3CCCCC3)cc2C1=O` as the compound, how does the cytotoxicity call read?
A: inactive

Q: For `C[C@@H]1CCCCO[C@@H](CN(C)C)[C@@H](C)CN([C@H](C)CO)C(=O)c2cc(NC(=O)Nc3ccc(C(F)(F)F)cc3)ccc2O1`, which cytotoxicity call is on record?
A: inactive

Q: For `CNC1CCC(c2ccc(Cl)c(Cl)c2)c2ccccc21.Cl` (configuration not stated), which cytotoxicity call is on record?
A: active

Q: Which cytotoxicity call does the source give for `Cc1ccc(S(=O)(=O)N(C)C[C@H]2Oc3cc(C#Cc4ccncc4)ccc3S(=O)(=O)N([C@H](C)CO)C[C@@H]2C)cc1` here?
A: inactive

Q: `C[C@H](CO)N1C[C@H](C)[C@@H](CN(C)S(=O)(=O)c2ccc(Cl)cc2)Oc2c(NS(C)(=O)=O)cccc2C1=O` was tested. Which cytotoxicity call did it give?
A: inactive

Q: With `O=C(C[C@H]1CC[C@H]2[C@@H](COC[C@@H](O)CN2S(=O)(=O)c2ccc(Cl)cc2)O1)NCC1CCCCC1` as the compound, how does the cytotoxicity call read?
A: inactive

Q: With `NC[C@H]1CC[C@H](C(=O)O)CC1` as the compound, how does the cytotoxicity call read?
A: inactive

Q: How did the cytotoxicity call turn out when `C[C@@H]1CN([C@@H](C)CO)C(=O)Cc2cc(NS(=O)(=O)c3ccccc3)ccc2O[C@@H]1CN(C)Cc1ccc(C(=O)O)cc1` was run?
A: inactive

Q: For `NC(=O)c1ccc([N+](=O)[O-])cc1Cl`, which cytotoxicity call is on record?
A: inactive

Q: For `C[C@H]1CCCCO[C@H](CN(C)CC2CC2)[C@@H](C)CN([C@@H](C)CO)C(=O)c2cc(NC(=O)Nc3ccc(C(F)(F)F)cc3)ccc2O1`, which cytotoxicity call is on record?
A: inactive

Q: For `C[C@@H]1CN([C@H](C)CO)C(=O)Cc2cc(NS(=O)(=O)c3cn(C)cn3)ccc2O[C@@H]1CN(C)C(=O)Nc1ccc(F)cc1`, which cytotoxicity call is on record?
A: inactive

Q: With `Cc1nn(C)c(COc2ccc(N3CCN(S(=O)(=O)N(C)C)CC3)cc2)c1-c1cccc2c(CCCOc3cccc4ccccc34)c(C(=O)O)n(CCN3CCNCC3)c12` as the compound, how does the cytotoxicity call read?
A: inactive

Q: With `C[C@@H]1CN([C@@H](C)CO)C(=O)Cc2cc(NS(C)(=O)=O)ccc2O[C@H]1CN(C)S(=O)(=O)c1ccc(F)cc1` as the compound, how does the cytotoxicity call read?
A: inactive

Q: For `C[C@@H]1CN([C@H](C)CO)C(=O)c2cc(NC(=O)CCN3CCOCC3)ccc2O[C@@H]1CN(C)CC1CC1`, which cytotoxicity call is on record?
A: inactive

Q: How did the cytotoxicity call turn out when `O=C(C[C@@H]1CC[C@@H]2[C@H](COC[C@H](O)CN2C(=O)Nc2ccc(F)cc2)O1)NCCCN1CCOCC1` was run?
A: inactive

Q: How did the cytotoxicity call turn out when `O=C(C[C@@H]1C[C@H]2c3cc(NC(=O)c4ccc5c(c4)OCO5)ccc3O[C@H]2[C@H](CO)O1)NCc1ccc(Oc2ccccc2)cc1` was run?
A: inactive

Q: How did the cytotoxicity call turn out when `C[C@@H]1CCCCO[C@H](CN(C)C(=O)Cc2ccccc2)[C@H](C)CN([C@@H](C)CO)C(=O)c2cc(NC(=O)Nc3ccccc3)ccc2O1` was run?
A: inactive

Q: How did the cytotoxicity call turn out when `Cc1ccc(S(=O)(=O)N(C)C[C@H]2Oc3ccc(NS(=O)(=O)c4ccc(F)cc4)cc3C(=O)N([C@@H](C)CO)C[C@H]2C)cc1` was run?
A: inactive

Q: For `CCc1nc2ccc(C(=O)NC3CCN(Cc4ccccc4)CC3)cn2c1N(C)CCN1CCOCC1`, which cytotoxicity call is on record?
A: inactive

Q: `C[C@@H]1CN([C@@H](C)CO)C(=O)Cc2cc(NS(=O)(=O)c3ccccc3)ccc2O[C@H]1CN(C)Cc1ccc(Cl)c(Cl)c1` was tested. Which cytotoxicity call did it give?
A: active
